Source: PubChem BioAssay (NCI)
Values joined by “and” are separate entries in the source; they are usually repeats but may differ in a detail not shown here. Identical values can stand only once. This is part of a sample that, as a whole, favours compounds with a hit. Of some 83,000 tested, about 20% had one in any assay.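 The test compound was applied at a single concentration to cells in 96-well plates for 48 hours, and percent growth was recorded.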 Active and inactive are the calls of the source. The calls were made as follows: active = growth percent below 10; inactive = the rest.

Columns and labels:
Experiment in all cases: NCI-60 one-dose screen, 48 h (100 = growth as untreated, 0 = no growth, -100 = all killed)
Conditions in all cases: 10 µM unless noted
HCT-15 colon = system: HCT-15 colon
HT29 colon = system: HT29 colon
SNB-75 CNS = system: SNB-75 CNS
SNB-19 CNS = system: SNB-19 CNS
U251 CNS = system: U251 CNS
PC-3 prostate = system: PC-3 prostate
SK-MEL-5 melanoma = system: SK-MEL-5 melanoma
UACC-62 melanoma = system: UACC-62 melanoma
LOX IMVI melanoma = system: LOX IMVI melanoma
SK-MEL-28 melanoma = system: SK-MEL-28 melanoma
SK-MEL-2 melanoma = system: SK-MEL-2 melanoma
EKVX NSCLC = system: EKVX NSCLC
SN12C renal = system: SN12C renal
UO-31 renal = system: UO-31 renal
TK-10 renal = system: TK-10 renal
CAKI-1 renal = system: CAKI-1 renal
A498 renal = system: A498 renal
CCRF-CEM leukemia = system: CCRF-CEM leukemia
MOLT-4 leukemia = system: MOLT-4 leukemia
ACHN renal = system: ACHN renal

Compound | growth (HCT-15 colon) | growth (HT29 colon) | growth (SNB-75 CNS) | growth (SNB-19 CNS) | growth (U251 CNS) | growth (PC-3 prostate) | growth (SK-MEL-5 melanoma) | growth (UACC-62 melanoma) | growth (LOX IMVI melanoma) | growth (SK-MEL-28 melanoma) | growth (SK-MEL-2 melanoma) | growth (EKVX NSCLC) | growth (SN12C renal) | growth (UO-31 renal) | growth (TK-10 renal) | growth (CAKI-1 renal) | growth (A498 renal) | growth (CCRF-CEM leukemia) | growth (MOLT-4 leukemia) | growth (ACHN renal)
CN(C)c1ccc(/C=C(\C#N)c2ccccc2)cc1 | 26.3% (inactive) and 29.3% (inactive) and 29.4% (inactive) | 12.4% (inactive) and 6.06% (active) and 3.67% (active) | 4.23% (active) and 15.8% (inactive) | 61.4% (inactive) and 52.5% (inactive) and 35.8% (inactive) | 18.5% (inactive) and 32.3% (inactive) and 23.9% (inactive) | 18.9% (inactive) and 36% (inactive) and 19.5% (inactive) | 31.6% (inactive) and 26.3% (inactive) and 19.4% (inactive) | 32.6% (inactive) and 21.9% (inactive) and 22.2% (inactive) | 51.1% (inactive) and 41.1% (inactive) and 42.4% (inactive) | 97.7% (inactive) and 70.6% (inactive) and 64.5% (inactive) | -36% (active) and 11.7% (inactive) and 22.8% (inactive) | 53.9% (inactive) and 45.7% (inactive) and 56.9% (inactive) | 66.5% (inactive) and 62.2% (inactive) and 39.1% (inactive) | 29.1% (inactive) and 53.1% (inactive) and 42.5% (inactive) | 57.8% (inactive) and 43.1% (inactive) and 54.9% (inactive) | 41.1% (inactive) and 43.3% (inactive) | 63.6% (inactive) and 29.8% (inactive) and 0.464% (active) | -17.2% (active) and 23.6% (inactive) and 6.64% (active) | 25.2% (inactive) and 35.6% (inactive) and 34.9% (inactive) | 
COc1cc2c(c(OC)c1OC)-c1ccc(OC)c(=O)cc1[C@@H](NC(C)=O)CC2 | 12.2% (inactive) and 8.71% (active) and 3.71% (active) | 9.16% (active) and 7.29% (active) and -16.8% (active) | 35.6% (inactive) and 76.6% (inactive) and 19.3% (inactive) | 39.5% (inactive) and 30.5% (inactive) and 19% (inactive) | 22.5% (inactive) and 14.1% (inactive) and 19% (inactive) | 25.6% (inactive) and 20.7% (inactive) and 7.6% (active) | -59.8% (active) and -36.1% (active) and -32% (active) | 36.9% (inactive) and 40.9% (inactive) and 19.1% (inactive) | 15.7% (inactive) and 18.9% (inactive) and 26.5% (inactive) | 64.5% (inactive) and 62.4% (inactive) | -1.11% (active) and 20.8% (inactive) and 30.7% (inactive) | 42.2% (inactive) and 34.6% (inactive) and 35.8% (inactive) | 35.3% (inactive) and 25.5% (inactive) and 46.8% (inactive) | 35.8% (inactive) and 44% (inactive) and 21.2% (inactive) | 61.7% (inactive) and 52.7% (inactive) | 36.5% (inactive) and 21% (inactive) and 20.3% (inactive) | -0.067% (active) and 15.5% (inactive) | 8.93% (active) and 21.5% (inactive) and 3.02% (active) | 7.82% (active) and 6.6% (active) and 6.73% (active) | 
Cc1cc(-c2ccc(NS(=O)(=O)c3ccccc3)c(C)c2)ccc1NS(=O)(=O)c1ccccc1 | 84.8% (inactive) and 84.9% (inactive) | 74.2% (inactive) and 99.7% (inactive) | 72.6% (inactive) and 105% (inactive) | 91.4% (inactive) and 101% (inactive) | 94% (inactive) and 95.2% (inactive) | 63.1% (inactive) and 78.7% (inactive) | 87.2% (inactive) | 55.8% (inactive) and 63.5% (inactive) | 84% (inactive) and 75% (inactive) | 92.2% (inactive) and 109% (inactive) | 85% (inactive) and 102% (inactive) | 61.5% (inactive) and 73.6% (inactive) |  | 66.7% (inactive) and 108% (inactive) | 83.4% (inactive) and 109% (inactive) | 61.3% (inactive) and 98.8% (inactive) | 90.8% (inactive) and 89.8% (inactive) | 80.5% (inactive) and 86.6% (inactive) | 41% (inactive) and 56.3% (inactive) | 81.2% (inactive) and 96.7% (inactive)
CC(=O)Nc1cc(S(=O)(=O)O)cc2cc(S(=O)(=O)O)c(N=Nc3ccccc3)c(O)c12 | 116% (inactive) and 111% (inactive) | 118% (inactive) and 92.2% (inactive) | 92.8% (inactive) and 98.1% (inactive) | 110% (inactive) and 99.9% (inactive) | 110% (inactive) and 101% (inactive) | 88.3% (inactive) and 94.9% (inactive) | 99.4% (inactive) | 108% (inactive) and 92.2% (inactive) | 103% (inactive) and 98.7% (inactive) | 119% (inactive) and 116% (inactive) | 116% (inactive) and 88.7% (inactive) | 115% (inactive) and 113% (inactive) | 106% (inactive) and 98.4% (inactive) | 94.2% (inactive) and 83.2% (inactive) | 110% (inactive) and 98.4% (inactive) | 99.6% (inactive) | 102% (inactive) and 92.4% (inactive) | 97.5% (inactive) and 90.8% (inactive) | 111% (inactive) and 94.7% (inactive) | 106% (inactive) and 108% (inactive)
CN(C)c1ccc2nc3ccc(=[N+](C)C)cc-3sc2c1 | 28.5% (inactive) and 36.7% (inactive) | 26.6% (inactive) and 19.8% (inactive) and 74.9% (inactive) | 49.4% (inactive) and 90.2% (inactive) | 24.7% (inactive) and 23% (inactive) and 39.5% (inactive) | 3.44% (active) and -10.6% (active) and 8.51% (active) | 13.7% (inactive) and 19.8% (inactive) and 32.8% (inactive) | -85.2% (active) and 5.71% (active) and 13.6% (inactive) | -19.7% (active) and 7.25% (active) and 56.5% (inactive) | 7.11% (active) and 5.63% (active) and 34.6% (inactive) | 20% (inactive) and 45.9% (inactive) and 75% (inactive) | 20% (inactive) and 47.3% (inactive) and 79.6% (inactive) | 41.7% (inactive) and 46.9% (inactive) | 24.3% (inactive) and 12.5% (inactive) and 9.23% (active) | 62.3% (inactive) and 57.2% (inactive) and 78.6% (inactive) | 58.1% (inactive) and 73.9% (inactive) and 110% (inactive) | 30.9% (inactive) and 23.4% (inactive) and 83.2% (inactive) | 58.4% (inactive) and 75.9% (inactive) | 2.85% (active) and 26.7% (inactive) and 24% (inactive) | 24.4% (inactive) and 21.7% (inactive) and 32.9% (inactive) | 
CCN1CCN(CCNc2nccc(-c3c(-c4cccc(O)c4)nc4sccn34)n2)S1(=O)=O | 67.7% (inactive) and 59% (inactive) | 45.3% (inactive) and 50.4% (inactive) | 62.6% (inactive) and 50.2% (inactive) | 104% (inactive) and 117% (inactive) | 90.4% (inactive) and 93.2% (inactive) | 63.9% (inactive) and 77.9% (inactive) | 51% (inactive) and 32.4% (inactive) | 0.351% (active) and 0.223% (active) | 37.7% (inactive) and 30.9% (inactive) | 23.7% (inactive) and 20.5% (inactive) | 11.2% (inactive) and 27.5% (inactive) | 110% (inactive) and 111% (inactive) | 75.8% (inactive) and 66.7% (inactive) | 67.9% (inactive) and 58.3% (inactive) | 92.8% (inactive) | 44.2% (inactive) and 34% (inactive) | 74.2% (inactive) and 66.8% (inactive) | 67.4% (inactive) and 62.1% (inactive) | 89.7% (inactive) and 81.7% (inactive) | 47.5% (inactive) and 33.5% (inactive)
CNC(=O)c1cccnc1 | 103% (inactive) | 105% (inactive) | 92.5% (inactive) | 105% (inactive) | 92.3% (inactive) | 96.9% (inactive) | 107% (inactive) | 113% (inactive) | 92.9% (inactive) | 116% (inactive) | 118% (inactive) | 110% (inactive) | 111% (inactive) | 84.8% (inactive) | 103% (inactive) | 92.1% (inactive) | 85.6% (inactive) | 87.9% (inactive) | 106% (inactive) | 
